Here are results for 5 compounds from PubChem BioAssay.

Activity calls are given as the source filed them.

The nature of assay [1]: optical density shifts of acrAB sulA E. coli – strain DRC41, OD650, 48 h, E. coli filamentation inducer project, primary screen (AID 1152).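 Note: E. coli MC1000 strain DRC41 lacking acrAB efflux pump and sulA.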 As to conditions: higher = more signal, called active from +8 up or from −8 down.
Assay [2] is described as follows: probe aLefty1 binding on compound microarray – biochemical, small-molecule microarray, 635/667 nm fluorescence, primary screen (AID 1153).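 Note: score merges spot fluorescence with signal-to-noise ratio from the scanned slide images.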 The following applies: higher = more signal.
The nature of assay [3]: plasmodial surface anion channel blockers, osmotic lysis – cell-based, P. falciparum Indochina, OD700, 1 h, primary screen (AID 1154). The following applies: P. falciparum Indochina infected RBC osmotic lysis, higher = more signal, called active from +8 up or from −8 down.
Assay [4] can be described thus: plasmodial surface anion channel blockers, osmotic lysis – cell-based, P. falciparum Indochina, OD700, 2 h, primary screen (AID 1155).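 Note: lysis reports solute entry through the parasite surface anion channel PSAC.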 The following applies: P. falciparum Indochina infected erythrocytes, higher = more signal, called active from +8 up or from −8 down.
Assay [5] is described as follows: changes in parasitized red cell lysis, either direction – P. falciparum Indochina, OD700, 3 h, PSAC antagonist project, primary screen (AID 1156). The following applies: P. falciparum-infected erythrocytes, osmotic lysis, higher = more signal, called active from +8 up or from −8 down.
The nature of assay [6]: plasmodial surface anion channel blockers, osmotic lysis – cell-based, P. falciparum Indochina, OD700, 18 h, primary screen (AID 1157). As to conditions: P. falciparum Indochina infected erythrocytes, osmotic lysis OD700, 18 h; higher = more signal, called active from +8 up or from −8 down.
Assay [7] can be described thus: S6 kinase pathway phospho-S6 level changes – cell-based, A549, cytoblot, luminescence, serum-stimulated, primary screen (AID 1158).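 Note: serum-stimulated A549 lung adenocarcinoma cells; signal is phosphorylated S6 detected by cytoblot immunostaining with HRP secondary.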 The following applies: 5 h, higher = more signal.
The target in assay [8] is NADPH oxidase 2 (Homo sapiens) (UniProt P04839). As to the kind of experiment: compounds shifting NOX2 Amplex Red fluorescence – cell-based, HEK293-NOX2, PMA-stimulated, NOX inhibitor project, primary screen (AID 1159). Note: test concentration not given here. As to conditions: 45 min, higher = more signal, called active from +8 up or from −8 down.
Chain of NADPH oxidase 2 (Homo sapiens) (P04839 whole entry, looked up): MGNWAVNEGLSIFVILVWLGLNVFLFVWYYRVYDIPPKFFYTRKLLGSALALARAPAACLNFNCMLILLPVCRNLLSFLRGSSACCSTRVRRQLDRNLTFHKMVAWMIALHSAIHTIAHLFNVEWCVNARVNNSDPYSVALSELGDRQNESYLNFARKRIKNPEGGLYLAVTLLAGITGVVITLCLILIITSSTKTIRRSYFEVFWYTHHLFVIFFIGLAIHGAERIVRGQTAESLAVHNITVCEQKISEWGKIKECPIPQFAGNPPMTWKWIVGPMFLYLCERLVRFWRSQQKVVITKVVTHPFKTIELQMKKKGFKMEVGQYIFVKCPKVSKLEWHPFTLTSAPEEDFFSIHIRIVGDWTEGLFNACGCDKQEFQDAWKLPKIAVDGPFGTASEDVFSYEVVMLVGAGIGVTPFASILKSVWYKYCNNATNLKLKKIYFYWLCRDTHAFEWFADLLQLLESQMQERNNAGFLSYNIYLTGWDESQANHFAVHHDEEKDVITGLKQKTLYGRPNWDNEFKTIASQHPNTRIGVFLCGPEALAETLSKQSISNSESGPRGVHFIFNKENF
In assay [9] the target is NADPH oxidase 4 (Homo sapiens) (UniProt Q9NPH5). As to the kind of experiment: compounds shifting NOX4 Amplex Red fluorescence – cell-based, HEK293-NOX4, tetracycline-induced, NOX inhibitor project, primary screen (AID 1160). The following applies: HEK293-NOX4, Amplex Red H2O2 fluorescence, 45 min; higher = more signal, called active from +8 up or from −8 down.
Chain of NADPH oxidase 4 (Homo sapiens) (Q9NPH5 whole entry, looked up): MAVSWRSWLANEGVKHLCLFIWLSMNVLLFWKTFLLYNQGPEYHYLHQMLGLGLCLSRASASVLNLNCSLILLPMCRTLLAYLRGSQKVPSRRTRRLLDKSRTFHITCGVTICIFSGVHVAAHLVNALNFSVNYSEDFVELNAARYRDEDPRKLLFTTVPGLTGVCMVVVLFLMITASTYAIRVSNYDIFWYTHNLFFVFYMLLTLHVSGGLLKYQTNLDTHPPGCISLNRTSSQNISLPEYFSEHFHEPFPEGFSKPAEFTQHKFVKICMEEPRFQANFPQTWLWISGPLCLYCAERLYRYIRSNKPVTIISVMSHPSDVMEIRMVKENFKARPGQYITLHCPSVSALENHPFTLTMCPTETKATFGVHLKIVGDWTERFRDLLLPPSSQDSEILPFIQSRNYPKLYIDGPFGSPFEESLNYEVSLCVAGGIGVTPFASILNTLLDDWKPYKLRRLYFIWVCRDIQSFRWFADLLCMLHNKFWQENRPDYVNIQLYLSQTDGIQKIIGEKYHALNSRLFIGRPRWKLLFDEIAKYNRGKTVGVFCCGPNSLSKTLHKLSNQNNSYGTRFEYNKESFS
Assay [10] concerns the target NADPH oxidase 5 (Homo sapiens) (UniProt Q96PH1). As to the kind of experiment: compounds shifting NOX5 Amplex Red fluorescence – cell-based, HEK293-NOX5, NOX inhibitor project, primary screen (AID 1161). As to conditions: HEK293-NOX5, ionomycin, 45 min, higher = more signal.
A short description of assay [11]: compound effects on lung adenocarcinoma cell viability – A549, calcein-AM fluorescence, 48 h, basal, profiling panel (AID 1162). Note: test concentration not given here. The following applies: higher = more signal.
Assay [12] is described as follows: compound effects on differentiated 3T3-L1 adipocyte viability – cell-based, 3T3-L1 adipocytes, calcein-AM fluorescence, 48 h, basal, profiling panel (AID 1163). Note: test concentration not given here. As to conditions: 3T3-L1 adipocytes viability, higher = more signal.
Assay [13] in a line: compound effects on hepatocellular carcinoma cell viability – HepG2, calcein-AM fluorescence, 48 h, basal, profiling panel (AID 1164). Note: test concentration not given here. The following applies: higher = more signal.
A short description of assay [14]: compound effects on multiple myeloma cell viability – MM1S, calcein-AM fluorescence, 48 h, basal, profiling panel (AID 1165). Note: test concentration not given here. As to conditions: higher = more signal.
A short description of assay [15]: calcein-AM signal in unstimulated myeloma cells – cell-based, calcein-AM fluorescence, 48 h, PK04 Diversity Set, profiling panel (AID 1166).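 Note: cells grown under basal conditions without added stimulus; test concentration not given here.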 The following applies: RPMI8226 myeloma viability, higher = more signal.
The nature of assay [16]: JC-1 mitochondrial signal, unstimulated HepG2 cells – cell-based, JC-1 fluorescence, 24 h, 100 nL compound, profiling panel (AID 1167). Note: test concentration not given here. The following applies: HepG2 mitochondrial potential, higher = more signal.
Assay [17] can be described thus: JC-1 mitochondrial signal, unstimulated adipocytes – cell-based, JC-1 fluorescence, 3T3-L1 adipocytes, 24 h, 100 nL compound, profiling panel (AID 1168). Note: test concentration not given here. The following applies: JC-1 mitochondrial fluorescence, higher = more signal, called active from +8 up or from −8 down.
The nature of assay [18]: JC-1 mitochondrial signal, unstimulated myeloma cells – cell-based, JC-1 fluorescence, RPMI8226, 24 h, 100 nL compound, profiling panel (AID 1169). Note: test concentration not given here. As to conditions: JC-1 mitochondrial potential fluorescence, higher = more signal.
The nature of assay [19]: JC-1 mitochondrial signal, unstimulated MM1S myeloma – cell-based, JC-1 fluorescence, 24 h, 100 nL compound, profiling panel (AID 1170). Note: test concentration not given here. As to conditions: MM1S mitochondrial potential, higher = more signal.
Assay [20] in a line: resazurin metabolic signal in A549 cells – cell-based, resazurin fluorescence, 24 h, PK04 Diversity Set, profiling panel (AID 1171). Note: test concentration not given here. As to conditions: A549 viability, higher = more signal, called active from +8 up or from −8 down. In general terms: Resazurin is reduced to fluorescent resorufin, in cell work by metabolically active cells.

Chain of NADPH oxidase 5 (Homo sapiens) (Q96PH1 whole entry, looked up): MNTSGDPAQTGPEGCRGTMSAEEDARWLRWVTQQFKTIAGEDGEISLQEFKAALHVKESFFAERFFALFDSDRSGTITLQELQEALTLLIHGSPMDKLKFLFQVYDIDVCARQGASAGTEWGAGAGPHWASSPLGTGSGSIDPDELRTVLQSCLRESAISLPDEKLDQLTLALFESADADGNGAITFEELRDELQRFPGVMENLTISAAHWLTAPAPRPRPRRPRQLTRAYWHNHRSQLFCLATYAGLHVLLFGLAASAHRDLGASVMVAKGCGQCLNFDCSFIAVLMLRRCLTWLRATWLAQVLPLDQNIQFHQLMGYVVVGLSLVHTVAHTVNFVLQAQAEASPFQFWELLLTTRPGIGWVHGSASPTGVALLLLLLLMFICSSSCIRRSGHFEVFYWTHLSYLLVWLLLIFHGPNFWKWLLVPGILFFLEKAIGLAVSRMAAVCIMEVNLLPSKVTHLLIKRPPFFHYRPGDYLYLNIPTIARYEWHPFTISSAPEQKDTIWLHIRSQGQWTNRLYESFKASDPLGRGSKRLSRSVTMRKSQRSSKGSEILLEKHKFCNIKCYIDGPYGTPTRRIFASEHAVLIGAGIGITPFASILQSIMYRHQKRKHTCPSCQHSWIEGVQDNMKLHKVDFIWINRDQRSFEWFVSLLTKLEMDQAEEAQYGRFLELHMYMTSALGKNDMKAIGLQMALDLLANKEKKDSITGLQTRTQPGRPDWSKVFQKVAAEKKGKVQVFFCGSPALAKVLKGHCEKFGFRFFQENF

With `O=C1C[C@@H](O)[C@@H](O)[C@@H]2[C@@H]3C(=O)N(C[C@@H]4CCCO4)C(=O)[C@@H]3CC[C@H]12`, the z-score in [1] was 0.555 (inactive); in [3], 0.651 (inactive); in assay [4] it was 0.461 (inactive); in assay [5] it was -0.406 (inactive); in assay [6] it was 0.376 (inactive); in [7] it was -0.0289. The z-score in assay [8] was -0.453 (inactive); in [9], -0.111 (inactive); in [10], -0.0473; in assay [11], -0.232; in [12] it was -0.42; in assay [13], 0.614. The z-score in assay [14] is 0.136; in assay [15] it was 0.433; in [16], 0.446; in assay [17] it was 0.763 (inactive); in assay [18], -0.131; in [19], -0.586. Moreover, the z-score in [20] is -0.747 (inactive). This compound yielded a composite z-score in [2] of -0.0969.
Consider `COc1ccc(COC(=O)NN=C2C[C@@H](O)[C@@H](O)[C@@H]3[C@@H]4C(=O)N(Cc5ccccc5)C(=O)[C@@H]4CC[C@H]23)cc1`, for which the z-score was -0.0671 (inactive) in [1]; 8.9 (active) in assay [3]; 0.507 (inactive) in assay [4]; -1.3 (inactive) in [5]; -1.17 (inactive) in assay [6]; -0.411 in assay [7]. Also, the z-score in assay [8] was 1.43 (inactive); in assay [9], 0.954 (inactive); in [10], 0.729; in assay [11], 0.203; in [12] it was 0.649; in assay [13], -0.462. In addition, the z-score is 0.451 in assay [14]; -1.27 in [15]; 0.646 in assay [16]; -0.585 (inactive) in [17]; 0.365 in [18]; -0.592 in assay [19]. For the same compound, in assay [20], the z-score is 1.03 (inactive). The same compound yielded a composite z-score in [2] of 0.641.
Regarding `COc1ccc(COC(=O)NN=C2C[C@@H](O)[C@@H](O)[C@@H]3[C@@H]4C(=O)N(c5cccc(Oc6ccccc6)c5)C(=O)[C@@H]4CC[C@@H]23)cc1`, the z-score in [1] was -0.367 (inactive); in [3], 4.54 (inactive); in assay [4] it was 1.2 (inactive); in assay [5], 1.28 (inactive); in assay [6] it was 0.181 (inactive); in [7] it was -0.313. Besides, the z-score in [8] was 1.32 (inactive); in [9] it was 0.56 (inactive); in assay [10], 1.02; in [11], 0.226; in [12] it was -0.518; in [13], -0.826. Further, the z-score in assay [14] was 0.754; in assay [15] it was 0.196; in [16], -0.767; in assay [17] it was -0.0215 (inactive); in assay [18] it was 0.587; in assay [19], -0.442. Moreover, in assay [20], the z-score is 0.166 (inactive). Moreover, the composite z-score in assay [2] was 0.347.
For the compound `CCOC(=O)[C@H](CC(C)C)NC(=O)CCC1CC(OC(=O)NCCc2ccc(F)cc2)CC2(CCCC(COC(=O)NCC3CCCCC3)O2)O1` (stereo not given in full), the z-score in assay [1] was -1.12 (inactive); in assay [3], 2.04 (inactive); in assay [4] it was 0.132 (inactive); in assay [5], 0.107 (inactive); in assay [6], -0.341 (inactive); in assay [7], 0.673. For the same compound, the z-score in [8] is -0.202 (inactive); in assay [9], 0.728 (inactive); in assay [10], 0.123; in assay [11], -0.656; in [12] it was 0.0504; in assay [13] it was -0.843. Also, the z-score was -0.222 in [14]; 0.444 in assay [15]; -1.77 in assay [16]; -0.293 (inactive) in [17]; -0.168 in [18]; -0.24 in [19]. Moreover, the z-score in assay [20] is 0.21 (inactive). This compound showed a composite z-score in [2] of -0.169.
On to `CO[C@H]1COC(=O)CC=C[C@@H](C)[C@H](OC)COC(=O)[C@@H]2CCCN2C(=O)CC=C[C@@H]1C`, for which the z-score in [1] is 0.544 (inactive); in assay [3], -0.0903 (inactive); in assay [4], -0.289 (inactive); in [5], -0.32 (inactive); in assay [6] it was -0.0159 (inactive); in [7] it was 1.14. The z-score is 0.833 (inactive) in assay [8]; 0.196 (inactive) in [9]; 0.0432 in [10]; 0.976 in assay [11]; 0.308 in assay [12]; -0.259 in [13]. Besides, the z-score in assay [14] is 0.491; in [15] it was -0.394; in [16] it was 0.0843; in assay [17], -0.0391 (inactive); in [18] it was -0.83; in [19], 1.22. In addition, in assay [20], the z-score is 0.572 (inactive). This compound displayed a composite z-score in [2] of 0.114.
